The values that follow come from PubChem BioAssay (EPA / NIEHS).

In assay [1] the target is Estrogen receptor beta (Homo sapiens) (UniProt Q92731). Nature of the assay: OT_ER_ERbERb_1440: Odyssey Thera (OT) 24-hour HEK293T Protein-Complementation Assay for Estrogen Receptor-beta/-beta Homodimer (AID 2283380).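 Also: scored as signal increase over DMSO baseline for both agonists and antagonists.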 The method in brief:
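HEK293T cells stably expressing ER beta LBD (aa 310-547) homodimer fragment-complementation reporter, dosed 24 h. Cells formaldehyde-fixed, Draq5-stained; gain in nuclear (agonist) or nuclear plus cytoplasmic (antagonist) fluorescence versus DMSO read by laser scanning cytometry.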

Assay [2] concerns the target Bile acid receptor (Homo sapiens) (UniProt Q96RI1). The experiment in a line: OT_FXR_FXRSRC1_0480: Odyssey Thera (OT) 8-hour HEK293T Protein-Complementation Assay for Farnesoid X receptor/SRC-1 Co-activator (AID 2283383). The method in brief:
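HEK293T cells expressing FXR and SRC-1 fused to reporter fragments were dosed with compound for 8 h; fluorescence from the reconstituted reporter marked co-activator recruitment. Gain of signal was fitted against the DMSO baseline.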

For assay [3] the target is unchanged. Nature of the assay: OT_FXR_FXRSRC1_1440: Odyssey Thera (OT) 24-hour HEK293T Protein-Complementation Assay for Farnesoid X receptor/SRC-1 Co-activator (AID 2283384). The method in brief:
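HEK293T cells were dosed with compound and read 24 h later by fluorescence intensity from protein-fragment complementation reporting FXR/SRC-1 co-activator interaction. Gain of signal was fitted relative to DMSO negative control as baseline.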

Assay [4] deals with Retinoic acid receptor RXR-alpha (Homo sapiens) (UniProt P19793). Nature of the assay: OT_NURR1_NURR1RXRa_1440: Odyssey Thera (OT) 24-hour HEK293T Protein Complementation Assay for Nurr1/retinoid X receptor (RXR) (AID 2283386). The method in brief:
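HEK293T cells were dosed with compound and read 24 h later by fluorescence intensity in a protein-fragment complementation format, where Nurr1–RXRα interaction reconstitutes a split reporter. Activity was fitted as gain of signal relative to DMSO baseline.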

Assay [5] addresses Peroxisome proliferator-activated receptor gamma (Homo sapiens) (UniProt P37231). Nature of the assay: OT_PPARg_PPARgSRC1_0480: Odyssey Thera (OT) 8-hour Protein-Complementation Assay for Peroxisome Proliferator-activated Receptor Gamma / SRC-1 Co-activator (AID 2283387).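 Also: nuclear to cytoplasmic split Venus YFP fluorescence ratio reporting PPARg SRC-1 interaction.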 The method in brief:
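HEK293T transiently transfected with PPARg and SRC-1 fused to Venus YFP fragments, compounds 8 h at 37C. Fixed, Draq5-stained cells imaged; nuclear/cytoplasmic 488 nm fluorescence ratio over at least 350 cells per image; gain fitted versus DMSO.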

Read-out in assay [6]: Tumor necrosis factor receptor superfamily member 6 (Homo sapiens) (UniProt P25445)
Nature of the assay: LTEA_HepaRG_FAS: Life Technologies and Expression Analysis (LTEA) Assay for Fas cell surface death receptor (FAS) using HepaRG (AID 2283447; active = hit-call score of the fitted dose curve at least 0.9, where 1 is the maximum; inactive = score below 0.9). The note with it: mRNA level, 48 h; actives raise or lower the signal. The method in brief:
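Differentiated HepaRG cells in serum-free induction medium were exposed 48 h to 8 half-log concentrations up to 100 uM in 0.5% DMSO, in duplicate. FAS mRNA was measured by qRT-PCR normalised to ACTB, GAPDH and POLR2A; bidirectional fit versus DMSO.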

Assay [7] addresses Agonist Androgen Response Element (ARE), AR (gene 367) (UniProt P10275). The experiment in a line: OT_AR_ARELUC_AG_1440: Odyssey Thera (OT) 24-hour CHO-K1 Luciferase Assay for Agonist Androgen Response Element (ARE) (AID 2283379). The method in brief: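 CHO-K1 cells carrying an ARE-driven luciferase reporter were exposed to compounds for 24 h. Luminescence was then read after adding a D-luciferin/ATP mix, and activity was scored as a gain in signal over DMSO vehicle.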

Assay [8] addresses Estrogen receptor (Homo sapiens) (UniProt P03372). Nature of the assay: OT_ERa_GFPERaERE_0480: Odyssey Thera (OT) 8-hour HeLa Transcription Induction Assay for Estrogen Receptor (AID 2283381; active = hit-call score of the fitted dose curve at least 0.9, where 1 is the maximum; inactive = score below 0.9). The method in brief: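 HeLa cells dosed with compound and imaged by fluorescence microscopy at 8 h; GFP induction from an ERE reporter quantified by high-content image analysis and fitted as gain of signal against DMSO baseline.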

For assay [9] the target is unchanged. The experiment in a line: OT_ERa_GFPERaERE_0120: Odyssey Thera (OT) 2-hour HeLa Transcription Induction Assay for Estrogen Receptor (AID 2283382). The method in brief: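 HeLa cells were dosed with test chemical and read 2 hours later for GFP-ERα/ERE-linked fluorescent protein induction by fluorescence microscopy. Gain-of-signal was fitted relative to DMSO baseline, quantified by high content image analysis.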

For assay [10], the target named is Peroxisome proliferator-activated receptor gamma (Homo sapiens) (UniProt P37231). The experiment in a line: OT_PPARg_PPARgSRC1_1440: Odyssey Thera (OT) 24-hour Protein-Complementation Assay for Peroxisome Proliferator-activated Receptor Gamma/ SRC-1 Co-activator (AID 2283388). The method in brief:
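Cells carrying the PPARg/SRC-1 fragment-complementation reporter receive compound for 24 hours, are fixed and counterstained with Draq5, then imaged. Increased nuclear relative to cytoplasmic YFP fluorescence above DMSO baseline indicates binding activity.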

Assay [11] in a line: CEETOX_H295R_OHPREG: CeeTox H295R High-throughput Steroidogenesis Assay for OH-Pregnenolone (OHPREG) (AID 2283434; active = hit-call score of the fitted dose curve at least 0.9, where 1 is the maximum; inactive = score below 0.9). The note with it: actives raise or lower the signal. The method in brief: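 H295R cells pre-stimulated 48 h with 10 uM forskolin, then exposed 48 h to chemical in 0.1% DMSO. 17alpha-hydroxypregnenolone in medium quantified by MTBE extraction and HPLC-MS/MS; bidirectional fit versus DMSO, viability checked by MTT.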

The nature of assay [12]: CEETOX_H295R_ANDR: CeeTox H295R High-throughput Steroidogenesis Assay for Androstenedione (ANDR) (AID 2283436; active = hit-call score of the fitted dose curve at least 0.9, where 1 is the maximum; inactive = score below 0.9;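 also: human H295R adrenal cells exposed for 48 h with androstenedione measured in medium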). The note with it: actives raise or lower the signal. The method in brief: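 H295R cells, following OECD 456 with minor changes, exposed to chemicals for 48 h. Androstenedione in the medium was quantified by HPLC-MS/MS after MTBE extraction. Fitting was bidirectional versus DMSO; chemicals were diluted until MTT viability was ≥70%.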

Assay [13] is described as follows: CEETOX_H295R_ESTRADIOL: CeeTox H295R High-throughput Steroidogenesis Assay for Estradiol (AID 2283440; active = hit-call score of the fitted dose curve at least 0.9, where 1 is the maximum; inactive = score below 0.9;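 also: estradiol secreted into medium quantified by LC-MS/MS after dansyl derivatisation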). The note with it: actives raise or lower the signal. The method in brief:
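Readout is estradiol in conditioned medium, quantified by reverse-phase HPLC-MS/MS against a 7-point standard curve. Cells: H295R, forskolin-stimulated, then dosed 48 h in 0.1% DMSO; activity fitted in both directions relative to DMSO.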

Assay [14] in a line: CEETOX_H295R_ESTRONE: CeeTox H295R High-throughput Steroidogenesis Assay for Estrone (AID 2283441; active = hit-call score of the fitted dose curve at least 0.9, where 1 is the maximum; inactive = score below 0.9;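 also: estrone secreted into medium measured by LC-MS/MS after dansyl derivatization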). The settings on record: actives raise or lower the signal. The method in brief:
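H295R cells; 48 h forskolin (10 uM) prestimulation; 48 h compound exposure, 0.1% DMSO final. Medium estrone: MTBE extraction, dansyl derivatization, HPLC-MS/MS. Bidirectional fit vs DMSO.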

Assay [15] can be described thus: CEETOX_H295R_PROG: CeeTox H295R High-throughput Steroidogenesis Assay for Progesterone (PROG) (AID 2283442; active = hit-call score of the fitted dose curve at least 0.9, where 1 is the maximum; inactive = score below 0.9). The note with it: actives raise or lower the signal. The method in brief: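 Measured analyte is progesterone secreted by H295R cells at 48 h of chemical treatment, following 10 uM forskolin priming. Quantitation used HPLC-MS/MS against a 7-point standard curve; cytotoxicity was checked by MTT absorbance.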

The target of assay [16] is Retinoic acid receptor RXR-alpha (Homo sapiens) (UniProt P19793). Nature of the assay: OT_NURR1_NURR1RXRa_0480: Odyssey Thera (OT) 8-hour HEK293T Protein Complementation Assay for Nurr1/retinoid X receptor (RXR) (AID 2283385). The method in brief: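 HEK293T cells expressing Nurr1 and RXRα fused to reporter fragments were dosed with compound for 8 hours. Complex formation was read as fluorescence intensity and analysed as gain of signal against DMSO as baseline.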
Retinoic acid receptor RXR-alpha (Homo sapiens), sequence (P19793 whole entry, looked up, the tested form may be a part): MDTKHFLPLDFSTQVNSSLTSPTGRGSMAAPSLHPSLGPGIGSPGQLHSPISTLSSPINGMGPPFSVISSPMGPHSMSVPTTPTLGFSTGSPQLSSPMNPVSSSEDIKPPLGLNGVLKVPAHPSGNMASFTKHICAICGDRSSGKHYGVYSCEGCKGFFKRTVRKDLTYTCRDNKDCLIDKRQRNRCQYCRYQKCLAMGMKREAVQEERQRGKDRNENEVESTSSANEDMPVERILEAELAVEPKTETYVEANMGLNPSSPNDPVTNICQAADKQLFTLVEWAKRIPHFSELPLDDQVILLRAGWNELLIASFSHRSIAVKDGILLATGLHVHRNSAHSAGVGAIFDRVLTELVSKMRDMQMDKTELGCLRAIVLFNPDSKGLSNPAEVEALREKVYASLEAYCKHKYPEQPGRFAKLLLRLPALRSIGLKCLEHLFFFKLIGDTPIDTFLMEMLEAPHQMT

Records with an inconclusive call do not appear. The source holds several records for some structures; these can differ, active in one and inactive in another. The source made the active and inactive calls. The calls were made as follows, unless noted: active = hit-call score of the fitted dose curve at least 0.9, where 1 is the maximum; inconclusive = response in the unintended direction; inactive = score below 0.9.

Estrogen receptor (Homo sapiens), sequence (P03372 whole entry, looked up): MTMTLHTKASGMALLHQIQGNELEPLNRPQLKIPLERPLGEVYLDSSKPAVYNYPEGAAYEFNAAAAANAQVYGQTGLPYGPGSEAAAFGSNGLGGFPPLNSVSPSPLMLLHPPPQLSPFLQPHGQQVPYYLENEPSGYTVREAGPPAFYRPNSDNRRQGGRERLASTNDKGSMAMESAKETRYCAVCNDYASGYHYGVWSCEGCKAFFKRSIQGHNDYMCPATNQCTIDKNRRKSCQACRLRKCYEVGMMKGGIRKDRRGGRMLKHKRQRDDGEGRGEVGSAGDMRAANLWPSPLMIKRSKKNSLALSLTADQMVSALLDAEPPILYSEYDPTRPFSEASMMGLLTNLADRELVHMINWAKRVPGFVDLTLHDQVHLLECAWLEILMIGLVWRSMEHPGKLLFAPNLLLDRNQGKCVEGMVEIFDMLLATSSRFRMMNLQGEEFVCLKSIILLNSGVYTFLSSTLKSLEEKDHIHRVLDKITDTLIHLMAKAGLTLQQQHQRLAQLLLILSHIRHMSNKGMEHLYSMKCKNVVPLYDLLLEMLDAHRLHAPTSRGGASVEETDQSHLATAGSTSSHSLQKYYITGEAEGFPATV
Bile acid receptor (Homo sapiens), sequence (Q96RI1 whole entry, looked up, the tested form may be a part): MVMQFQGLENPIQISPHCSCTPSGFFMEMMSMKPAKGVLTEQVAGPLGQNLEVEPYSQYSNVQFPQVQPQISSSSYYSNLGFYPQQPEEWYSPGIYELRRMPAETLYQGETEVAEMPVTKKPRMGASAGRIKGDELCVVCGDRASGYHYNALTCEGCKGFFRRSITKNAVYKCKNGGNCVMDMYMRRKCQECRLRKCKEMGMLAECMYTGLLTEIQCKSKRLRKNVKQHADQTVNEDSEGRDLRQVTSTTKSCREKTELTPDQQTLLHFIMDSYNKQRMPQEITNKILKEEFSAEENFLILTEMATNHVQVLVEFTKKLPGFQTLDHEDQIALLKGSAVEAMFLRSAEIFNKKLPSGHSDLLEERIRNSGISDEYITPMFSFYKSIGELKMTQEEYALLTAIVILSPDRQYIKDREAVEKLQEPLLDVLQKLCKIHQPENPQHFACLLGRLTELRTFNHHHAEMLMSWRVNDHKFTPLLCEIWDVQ
Estrogen receptor beta (Homo sapiens), sequence (Q92731 whole entry, looked up, the tested form may be a part): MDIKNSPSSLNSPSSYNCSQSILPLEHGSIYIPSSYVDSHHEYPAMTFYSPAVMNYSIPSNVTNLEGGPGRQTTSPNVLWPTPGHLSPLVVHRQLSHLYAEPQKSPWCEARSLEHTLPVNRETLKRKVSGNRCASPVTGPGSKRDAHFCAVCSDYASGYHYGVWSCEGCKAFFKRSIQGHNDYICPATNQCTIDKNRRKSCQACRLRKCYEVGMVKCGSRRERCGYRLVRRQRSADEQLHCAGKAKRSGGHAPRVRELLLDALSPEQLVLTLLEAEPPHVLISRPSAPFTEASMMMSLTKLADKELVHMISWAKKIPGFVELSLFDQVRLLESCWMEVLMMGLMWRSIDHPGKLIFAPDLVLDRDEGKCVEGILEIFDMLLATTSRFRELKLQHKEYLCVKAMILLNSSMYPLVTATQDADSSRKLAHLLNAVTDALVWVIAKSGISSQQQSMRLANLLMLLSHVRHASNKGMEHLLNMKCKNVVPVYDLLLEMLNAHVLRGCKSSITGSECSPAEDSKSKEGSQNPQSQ
Peroxisome proliferator-activated receptor gamma (Homo sapiens), sequence (P37231 whole entry, looked up, the tested form may be a part): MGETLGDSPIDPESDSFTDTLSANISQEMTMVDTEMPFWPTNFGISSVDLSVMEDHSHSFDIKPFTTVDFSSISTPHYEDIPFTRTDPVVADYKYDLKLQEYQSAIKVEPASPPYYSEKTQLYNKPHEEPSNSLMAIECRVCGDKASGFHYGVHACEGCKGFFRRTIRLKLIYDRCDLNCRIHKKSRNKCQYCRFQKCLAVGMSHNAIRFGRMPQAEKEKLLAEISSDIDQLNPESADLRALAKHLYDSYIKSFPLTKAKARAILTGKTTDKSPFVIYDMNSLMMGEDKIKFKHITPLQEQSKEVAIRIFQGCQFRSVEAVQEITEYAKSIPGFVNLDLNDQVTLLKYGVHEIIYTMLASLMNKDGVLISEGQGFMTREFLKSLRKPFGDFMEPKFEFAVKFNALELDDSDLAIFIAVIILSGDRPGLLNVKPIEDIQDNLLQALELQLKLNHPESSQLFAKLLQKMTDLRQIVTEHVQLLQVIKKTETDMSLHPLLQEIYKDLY
Agonist Androgen Response Element (ARE), AR (gene 367), sequence (P10275 whole entry, looked up): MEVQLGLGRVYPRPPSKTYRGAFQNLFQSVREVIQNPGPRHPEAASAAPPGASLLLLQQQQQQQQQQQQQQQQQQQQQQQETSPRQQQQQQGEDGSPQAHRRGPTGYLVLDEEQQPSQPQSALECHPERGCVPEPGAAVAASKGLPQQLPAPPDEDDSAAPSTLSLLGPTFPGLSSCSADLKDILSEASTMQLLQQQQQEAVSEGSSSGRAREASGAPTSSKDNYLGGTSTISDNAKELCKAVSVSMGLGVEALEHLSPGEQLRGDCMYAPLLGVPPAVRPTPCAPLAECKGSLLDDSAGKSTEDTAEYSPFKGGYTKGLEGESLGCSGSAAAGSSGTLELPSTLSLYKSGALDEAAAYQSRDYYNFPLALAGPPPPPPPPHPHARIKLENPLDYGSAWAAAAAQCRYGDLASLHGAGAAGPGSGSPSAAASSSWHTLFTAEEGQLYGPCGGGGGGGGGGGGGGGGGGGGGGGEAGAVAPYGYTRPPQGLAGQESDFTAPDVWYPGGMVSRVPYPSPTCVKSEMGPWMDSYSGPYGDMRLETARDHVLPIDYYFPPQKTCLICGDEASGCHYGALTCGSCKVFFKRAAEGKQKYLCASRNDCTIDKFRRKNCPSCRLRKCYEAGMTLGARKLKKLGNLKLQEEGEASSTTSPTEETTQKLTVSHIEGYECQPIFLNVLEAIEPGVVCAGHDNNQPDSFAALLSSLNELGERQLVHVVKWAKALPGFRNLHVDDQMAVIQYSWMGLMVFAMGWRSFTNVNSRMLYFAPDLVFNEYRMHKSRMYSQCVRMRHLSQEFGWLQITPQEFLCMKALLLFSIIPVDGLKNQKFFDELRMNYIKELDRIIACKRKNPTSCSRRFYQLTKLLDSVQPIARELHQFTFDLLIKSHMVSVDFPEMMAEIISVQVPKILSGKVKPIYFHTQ

Turning to `CCCCSP(=O)(SCCCC)SCCCC`, the compound was classed as inactive in assay [1], in [3], in assay [4], in [5] and in assay [6]. In addition, the AC50 in [2] was 36.9 µM (active).

Take `Nc1c(Cl)cc([N+](=O)[O-])cc1Cl`: the outcome in [7], in [1], in [8], in [9], in assay [2] and in assay [4] was inactive. Also, the compound was classed as inactive in assay [5], in assay [10] and in [6].

In the case of `CSC1=N[C@@](C)(c2ccccc2)C(=O)N1Nc1ccccc1`, the call in assay [1], in assay [4] and in assay [5] was inactive. The AC50 was 44.8 µM (active) in assay [2], 50 µM (active) in [3] and 77.8 µM (active) in assay [6].

As to `O=c1ccc(=O)[nH][nH]1`, the call in assay [7], in assay [2], in [4], in [5], in assay [10] and in assay [6] was inactive.

Regarding `CC(C)=CC1C(C(=O)OCN2C(=O)C3=C(CCCC3)C2=O)C1(C)C` (stereo not given), the compound was classed as inactive in assay [7], in assay [4], in assay [5] and in [6].

In the case of `CNC(=O)ON=C(SC)C(=O)N(C)C`, the compound was called inactive in assay [7], in assay [1], in assay [8], in assay [9], in assay [4] and in assay [5]. Also, the call in assay [11], in assay [12], in [13], in assay [14], in assay [15] and in assay [6] was inactive.

`CC(COc1ccc(Oc2ccccc2)cc1)Oc1ccccn1` (stereo not given): the call in assay [1], in assay [4], in [5], in assay [11], in [12] and in assay [15] was inactive. Besides, in [6], the result was inactive. The AC50 was 43 µM (active) in assay [2] and 7.29 µM (active) in assay [3].

With `CCC(CC)Nc1c([N+](=O)[O-])cc(C)c(C)c1[N+](=O)[O-]`, the concentration at half-maximal activity (AC50) was 13.5 µM (active) in assay [1], 43.3 µM (active) in assay [2], 71.7 µM (active) in assay [3] and 82.1 µM (active) in assay [4]. For the same compound, the result in [16], in [4], in assay [5], in [10] and in assay [6] was inactive.

`CCc1cccc(CC)c1N(COC)C(=O)CCl`: the call in assay [1], in assay [8], in assay [9], in assay [2], in [3] and in [16] was inactive. Moreover, the compound was classed as inactive in assay [5] and in assay [6]. For the same compound, the AC50 in assay [4] is 0.714 µM (active).

One may read the AC50 as the concentration at which the activity in the assay is half-maximal.
